Data published in PubChem BioAssay (NCI).
The panel holds about 83,000 compounds, 20% with a hit somewhere; the sample as a whole holds those more often.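 Negative percent growth values reflect cell death: -40 means 40% of the cells present at the start died, and -100 means all died.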 A number with no mark means an inactive call. Active and inactive are the calls of the source. The calls were made as follows: active = growth percent below 10; inactive = the rest.

Tests used:
Assay in all cases: NCI-60 one-dose screen, 48 h (100 = growth as untreated, 0 = no growth, -100 = all killed)
Settings in all cases: 10 µM unless noted
T-47D breast = tested on: T-47D breast
BT-549 breast = tested on: BT-549 breast
MDA-MB-435 melanoma = tested on: MDA-MB-435 melanoma
SW-620 colon = tested on: SW-620 colon
MCF7 breast = tested on: MCF7 breast
HCT-116 colon = tested on: HCT-116 colon
HCC-2998 colon = tested on: HCC-2998 colon
KM12 colon = tested on: KM12 colon

Row | SMILES | growth (T-47D breast) | growth (BT-549 breast) | growth (MDA-MB-435 melanoma) | growth (SW-620 colon) | growth (MCF7 breast) | growth (HCT-116 colon) | growth (HCC-2998 colon) | growth (KM12 colon)
1 | C/C(=N\Nc1ccc2ccccc2n1)c1ccccn1 | 19.8% | 20.3% | 3.21% (active) | 10.3% | 8.28% (active) | -12% (active) | 18.1% | 6.76% (active)
2 | CC(=O)O[C@H]1CC[C@@]2(C)C(=CC[C@@H]3[C@@H]2CC[C@]2(C)C(=O)N(O)C(=O)C[C@@H]32)C1 | 87.1% | 91.9% | 104% | 72.6% | 76% | 76.3% | 78.1% | 71.8%
3 | COc1cc(-c2cc3ncccc3c3nc(N)c4cccnc4c23)cc(OC)c1OC | 35% | 27.6% | -33.7% (active) | 23.9% | 21.7% | 9.87% (active) | 40.2% | 30.8%
4 | Fc1ccc2[nH]cc(-c3nc(-c4c[nH]c5ncccc45)cs3)c2c1 | 47.3% | 20.6% | 62.1% | 47.2% | 30.3% | 26.2% | 84.4% | 38.9%
5 | Fc1ccc2nc(-c3cc(-c4ccc5c(c4)OCO5)n[nH]3)[nH]c2c1 | 50.4% | 27.5% | 46.4% | 37.2% | 59.3% | 49.6% | 71.9% | 16.1%
6 | Cc1cc(N(CCCNc2ccnc3cc(Cl)ccc23)Cc2ccco2)nc(N2CCOCC2)n1 | 88.5% | 58.4% | 62.9% | 63.3% | 63.4% | 43.8% | 87.4% | 79.3%
7 | Cn1cc(-c2csc(-c3cn(CCN)c4ccc(F)cc34)n2)c2cccnc21 | 19% | 89.1% | 53.5% | 52.6% | 36.2% | 77.1% | 91.1% | 47.7%
8 | O=C1OC(c2ccc(Cl)c(Cl)c2)=C/C1=C/c1cccc([N+](=O)[O-])c1 | 96.7% | 111% | 104% | 102% | 101% | 86.5% | 103% | 104%
9 | CC1(C)CC[C@]2(C(=O)NCCNCCN)CC[C@]3(C)C(=CC[C@@H]4[C@@]5(C)CCC(=O)C(C)(C)[C@@H]5CC[C@]43C)[C@@H]2C1 | -71.1% (active) | 83.5% | 61% | -78.4% (active) | -23.8% (active) | -54% (active) | 24.5% | 9.99% (active)
10 | O=S(=O)(NCCNc1cc(-c2cn(-c3ccccc3)nc2-c2cccc(O)c2)ccn1)c1cccc(F)c1 | 11.6% | 48% | 43.5% | 19.1% | 21.4% | 23.2% | -15.6% (active) | 31.1%
11 | Cn1cc(-c2csc(-c3c[nH]c4ccccc34)n2)c2cccnc21 | 27.2% | 49.6% | -13.9% (active) | 29.6% | 13.6% | 30.5% | 33.2% | 32.5%
12 | COc1ccc(/C=C/C(=O)NCCO)cc1 | 89.8% | 102% | 104% | 99.3% | 94.8% | 101% | 103% | 103%
13 | COC(=O)[C@]12CC[C@@H](C)[C@H](C)[C@@H]1C1=CC[C@@H]3[C@@]4(C)CC(=O)[C@H](OC(=O)c5ccco5)[C@@]5(C)COC(=C45)C[C@@]3(C)[C@]1(C)CC2 | 1.72% (active) | 25.9% | 21.4% | 31.2% | 15.7% | 16.4% | 52.3% | 27.9%
14 | O=C1CCC/C=C\C[C@H]2C=C(Cl)C(=O)/C2=C/C[C@H](CCCCC(F)(F)F)OC(=O)CCC/C=C\C[C@H]2C=C(Cl)C(=O)/C2=C/C[C@H](CCCCC(F)(F)F)O1 | -7.29% [7.5 µM] (active) | -43.8% [7.5 µM] (active) | -14.3% [7.5 µM] (active) | -30.8% [7.5 µM] (active) | -38.9% [7.5 µM] (active) | -93.4% [7.5 µM] (active) | -54.7% [7.5 µM] (active) | -60.3% [7.5 µM] (active)
15 | O=C(CCCCCn1c2ccccc2c2c3c(c4c5ccccc5[nH]c4c21)C(=O)N(O)C3=O)N1CCOCC1 | 23.6% | 60.3% | 54.9% | 56.4% | 15.7% | 24.3% | 18.8% | 47.6%
16 | Cn1c2ccccc2c2c3c(c4c5cccnc5[nH]c4c21)C(=O)N(O)C3=O | 16.4% | 44.6% | 64.3% | 45.4% | 12.9% | 36.3% | 54.4% | 65.9%
17 | O=C1NC(=Nc2ccc(S(=O)(=O)Nc3nccs3)cc2)S/C1=C\c1coc2ccccc2c1=O | 97.1% | 106% | 124% | 99.7% | 88% | 104% | 99.1% | 113%
18 | Nc1c2c(nc3ccc(Br)cc13)CC(c1ccccc1)CC2=O (stereo not given) | 43.1% | 42.9% | -43.4% (active) | 26.1% | 21.1% | 31.9% | 62.9% | 24.7%
19 | CC(=O)O[C@H]1CC[C@]2(C)[C@H]3CC=C4[C@@H]5[C@H](C)[C@@H](C)CC[C@]5(C(=O)NCCNCCNCCN)CC[C@@]4(C)[C@]3(C)CC[C@H]2C1(C)C | 63.8% | 93.7% | 83% | 87.3% | 58.1% | 62.3% | 80% | 86.2%
20 | C=C(C)[C@@H]1CC[C@]2(C(=O)N3CCCNCC3)CC[C@]3(C)[C@H](CC[C@@H]4[C@@]5(C)CCC(=O)C(C)(C)[C@@H]5CC[C@]43C)[C@@H]12 | 83.9% | 93.6% | 95.5% | 93.5% | 91.4% | 71.6% | 103% | 98.7%
21 | NCCn1cc(-c2nc(-c3c[nH]c4ncccc34)cs2)c2cc(Br)ccc21 | 44.8% | 97.8% | 84.8% | 7.12% (active) | 30.7% | 66.6% | 100% | 65.2%
22 | COc1ccc(-c2cc(-c3c(C)oc4cc5occc5c(OC)c4c3=O)nc(N)c2C#N)cc1OC | 41.2% | 70.8% | 17.6% | 57.5% | 24.8% | 53.7% | 98% | 59.6%
23 | COc1cc2ncnc(Nc3ccc(Oc4ccnc(C)c4)c(C)c3)c2cc1NC(=O)CC1CCSS1 (stereo not given) | -66% (active) | -48.4% (active) | -33.4% (active) | -33.7% (active) | -69.6% (active) | -65.5% (active) | -88.6% (active) | -68.8% (active)
24 | Cc1ccnc2c(OCc3ccccc3)cccc12 | 72.8% | 101% | 90.2% | 92% | 38.3% | 92.4% | 86.6% | 82.8%
25 | Cn1c2c(c3ccc(Cl)cc31)-n1cccc1C2=O | 95.2% | 92.6% | 112% | 93.7% | 74.2% | 76.9% | 101% | 100%
26 | O=C(NO)c1ccc(Cn2c(=O)n(CCc3ccc(O)cc3)c(=O)c3ccccc32)cc1 | 11.8% | 65.7% | -15.6% (active) | 22.4% | 44.5% | 24.9% | 79% | 22.7%
27 | COc1ccccc1CNc1nc(N)nc2[nH]c3ccc(O)cc3c12 | 32.1% | 62.8% | -27.6% (active) | 25.9% | 19.2% | 31% | 67% | 22.4%
28 | COc1cc(-c2cc3cc(O)ccc3oc2=O)cc(OC)c1OC | 75.7% | 106% | 90.7% | 108% | 87.2% | 88.9% | 116% | 93.2%
29 | CC(C)c1cc(C(=O)O)c(O)c(C(C)C)c1.CC(C)c1cc(C(=O)O)c(O)c(C(C)C)c1.[Mn] | 82% | 91.2% | 108% | 106% | 104% | 103% | 134% | 98.1%
30 | COc1cccc(-c2nn(-c3ccccc3)cc2-c2ccnc(NCCNS(=O)(=O)c3cccc(F)c3)c2)c1 | 6.41% (active) | 46.9% | 20% | 46% | 14.1% | 21.4% | 17.1% | 19.6%
